Screening results deposited in PubChem by National Center for Advancing Translational Sciences (NCATS).
NS1 function inh: blocks influenza NS1 protein function. Potency, µM (doses to about 46.1 µM). hit rate 0.4% among 270,000. AID 2326; note: actives are rising curves; nearly all actives have a fitted effect of over 50% in size
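Read-out: OD600 growth recovery of NS1-expressing budding yeast. Cells grown overnight at 30C in -URA glucose medium, washed, resuspended and diluted 1:100 in 2% galactose assay medium, pH 6.0. Same strain lacking NS1 served as positive control.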
Shiga toxin inh: Shiga toxin inhibition. Vero cells, Shiga toxin protein synthesis inhibition reporter. inhibition, % at 38.7 µM. hit rate 9.2% among 290,000; in the data active = inhibition mostly above about 28%, no sharp cut-off; inactive = mostly below about 43%
Cycloheximide cs: affects cycloheximide protein synthesis inhibition readout, counter-screen; cell reporter, cycloheximide protein synthesis inhibition counterscreen; hit rate 12% among 300,000; max response, %; AID 2314; in the data active = max response mostly above about 13%, no sharp cut-off; inactive = mostly below about 14%; note: read at 38.3 µM for the half of the compounds with a filed dose
SARS PLpro yeast: SARS-CoV PLP inhibition in yeast; Potency, µM (highest dose often 32.9 µM), actives largely listed as activators; hit rate 0.19% among 330,000; S. cerevisiae expressing SARS-CoV PLpro, growth rescue; note: nearly all actives have a fitted effect of over 55% in size
Pf growth 48h: P. falciparum growth inhibition at 48 hours (one generation) | P. falciparum luciferase growth in erythrocytes, 48 h | Potency, µM (top dose mostly 28.7 µM), hits mostly inhibitors | hit rate 5.9% among 310,000; active = well fitted inhibition curve with a large enough effect; inconclusive = small, poorly fitted or top-dose-only effect, or another doubt; inactive = no such curve, though single readings can be large or run the other way
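Here the parasites carry a stable luciferase gene and grow inside erythrocytes in Albumax-based RPMI medium with compound for one erythrocytic cycle. Activity is scored as loss of luminescent signal.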
Pf growth 96h: inhibits malaria parasite growth, 96 h. P. falciparum luciferase reporter growth, 96 h. hit rate 6.9% among 320,000. Potency, µM (top dose mostly 28.7 µM), actives largely listed as inhibitors; active = well fitted inhibition curve with a large enough effect; inconclusive = small, poorly fitted or top-dose-only effect, or another doubt; inactive = no such curve, though single readings can be large or run the other way
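Erythrocytes infected with luciferase-expressing P. falciparum were dispensed at 2% hematocrit and 0.05% parasitemia (final), then incubated with compounds 96 hours at 37 C in 5% CO2. Luminescence after detection reagent addition reported growth.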
A number is an active result; . = inactive; ? = inconclusive; / = not tested or not shown; + = active, no number. A selection: hits, their analogues and other compounds. The true share with any hit is near 21%. Unless noted, calls come from the whole dose curve.

SMILES	NS1 function inh	Shiga toxin inh	Cycloheximide cs	SARS PLpro yeast	Pf growth 48h	Pf growth 96h
O=C(NCC(c1ccco1)N1CCN(c2ccccc2)CC1)c1ccc2c(c1)OCO2 (configuration not stated)	/	.	.	.	.	.
COc1cc(C2C3=C(CC(C)(C)CC3=O)N(C)C3=C2C(=O)CC(C)(C)C3)ccc1O	?	.	.	/	.	.
CC(=O)c1ccc(NC(=O)C(C)NCc2ccccc2Cl)cc1 (configuration not stated)	/	.	24.2	.	.	?
O=C(Nc1ccc2ccccc2c1)C(=O)C1C(=O)Nc2ccccc21 (configuration not stated)	.	66.3	31.6	.	.	.
CCO[C@H]1OC(C(=O)Nc2ccccc2)=C[C@@H](c2ccc(C(F)(F)F)cc2)[C@@H]1CCCO	.	.	.	.	?	?
CNCCCCOc1ccccc1Cc1ccccc1	/	.	.	.	13µM	17µM
O=C(c1ccccn1)N1N=C2/C(=C/c3ccccc3)CCCC2C1c1ccccc1 (configuration not stated)	.	.	.	.	?	?
CCc1ccc(OCC(=O)Nc2cc(S(=O)(=O)CC)ccc2O)cc1	.	.	.	.	.	?
Clc1ccc(C(c2nnnn2CCc2ccccc2)N2CCSCC2)cc1 (configuration not stated)	.	.	.	.	?	.
C=CCOc1ccc(/C=N/NC(=O)CN2CCCCC2)cc1OC	.	.	.	.	.	.
Cc1ccc2c(Cl)cc(Cl)c(OCC(=O)Nc3ccc(C)c(S(=O)(=O)N(C)C)c3)c2n1	.	.	.	.	.	.
Cc1csc2c(=O)sc(NC(=O)c3ccc(F)cc3)nc12	.	.	.	.	.	.
O=C(COc1ccccc1)NCCSCc1ccco1	.	.	.	.	.	.
O=c1[nH]cc([N+](=O)[O-])cc1Br	.	.	.	.	.	.
CCCOc1ccc(C(=O)CCNC(Cc2c[nH]c3ccccc23)C(=O)O)cc1 (configuration not stated)	.	.	.	.	.	.
Nc1nnc(SCc2ccc(Cl)cc2)s1	.	+	.	.	.	.
O=C(O)C(Cc1ccc(F)cc1)c1ccccc1 (configuration not stated)	.	.	.	.	.	3.3µM
Cc1ccc(S(=O)(=O)N2CCN(C(=O)CCc3c[nH]c4ccccc34)CC2)cc1	/	/	/	.	?	?
Cc1cccc(N(CC(=O)NC2CCCC2)C(=O)CCC(=O)Nc2ccccn2)c1	.	.	.	.	.	.
Cc1ccc(C(=O)NCC(=O)NCCCc2ccccc2)s1	?	.	.	.	?	.
COC(=O)C(Cc1ccccc1)NC(=S)NC(=O)c1ccccc1 (configuration not stated)	/	.	.	.	.	.
CCCc1cc(C(=O)Nc2cc(OC)ccc2OC)cs1	.	30	18	.	.	.
COc1ccc(CNC(=O)c2cc(-c3cc(C)ccc3O)n[nH]2)cc1	.	.	.	.	?	?
CCNC(=O)c1ccc(CSc2ccc(Cl)cc2)cc1	.	54.9	33.8	.	4.65µM	?
COc1ccc(NC(=O)COC(=O)c2ccc3ccccc3n2)cc1	/	/	/	.	.	.
SMILES	NS1 function inh	Shiga toxin inh	Cycloheximide cs	SARS PLpro yeast	Pf growth 48h	Pf growth 96h
CCOc1ccc(/C=N/N(C)c2ccccc2)cc1OC	.	64	25	.	/	.
CCOc1ccc(N(CC(=O)NCCSCc2ccccc2Cl)S(C)(=O)=O)cc1	.	.	.	.	.	?
Oc1ccc(Br)cc1-c1cc(-c2ccccc2Cl)[nH]n1	.	42	19	.	2.9µM	4.1µM
O=C(O)c1c(-c2ccc(Cl)cc2)cn2ccccc12	/	.	.	.	.	.
CN1C(=O)C(Cl)(Cl)C(=O)c2ccccc21	.	.	18	.	.	.
C/C(=N/NC(=O)Cc1ccccc1)c1ccc(C)s1	.	.	25.4	.	.	.
S=C1NC[C@H](Cc2ccccc2)N1CCCCC1CCCCC1	.	42	11	.	?	?
NC(=O)NOCc1ccc(Cl)cc1Cl	.	.	.	.	.	.
Cc1ccc(-c2nnnn2C2C/C(=N\NC(N)=S)C3OCC2O3)cc1 (configuration not stated)	/	.	20	.	.	?
